Experimental findings from PubChem BioAssay (EPA / NIEHS) are described below.

Usually AC50 stands for the concentration at which the activity in the assay is half-maximal.

The source made the active and inactive calls. Rule for the calls: active = hit-call score of the fitted dose curve at least 0.9, where 1 is the maximum; inactive = score below 0.9.

Read-out in the test: urokinase plasminogen activator (uPA), PLAU (gene 5328)
In words: BSK_KF3CT_uPA: BioMAP Diversity Plus: KF3CT Assay for urokinase plasminogen activator (uPA) Biomarker Activity (AID 2283075). The following applies: primary human keratinocytes with fibroblasts; actives raise or lower the signal. As to the method: BSK_KF3CT is a cell-based, multiplexed-readout assay that uses keratinocytes and foreskin fibroblasts, a human skin primary cell co-culture, with measurements taken at 24 hours after chemical dosing in a 96-well plate.BSK_KF3CTA is an assay component measured in the BSK_KF3CT assay. It measures uPA antibody related to regulation of gene expression using ELISA technology.Data from the assay component BSK_KF3CTA was analyzed into 1 assay endpoint. This assay endpoint, BSK_KF3CTA, was analyzed with bidirectional fitting relative to DMSO as the negative control and baseline of activity. Using a type of binding reporter, gain or loss-of-signal activity can be used to understand changes in the signaling as they relate to the gene PLAU. Furthermore, this assay endpoint can be referred to as a primary readout, because this assay has produced multiple assay endpoints where this one serves a signaling function. To generalize the intended target to other relatable targets, this assay endpoint is annotated to the protease intended target family, where the subfamily is serine protease.
The levels of cell surface (or secreted, indicated by the prefix "s") biomarker endpoints were measured by ELISA. Overt cytotoxicity to cells in confluent adherent cultures (all systems other than the BT system) was assessed by measuring total protein levels using sulforhodamine B (SRB) staining in parallel cultures at the time of biomarker measurements, indicated as SRB endpoints. For proliferation assays for adherent cell types, individual cell types are cultured at sub-confluence and relative cell numbers quantified by SRB staining at time points optimized for each system (48 h: 3C and CASM3C systems; 72 h: BT and HDF3CGF systems; 96 h: SAg system). SRB was performed by staining cells with 0.1% SRB after fixation with 10% TCA and reading wells at 560 nm.Viability and proliferation of PBMC (T cells) was quantified by Alamar Blue reduction for the SAg and BT systems. For PBMC viability (referred to as PBMC Cytotoxicity within the assay endpoint names), cells were plated (75,000/well in a 96-well plate) and then chemical samples added for 1 h before addition of activators, SEB and TSST-1 (20 ng/mL final concentration each). Cells were incubated for 90 h. Then, Alamar Blue (20 uL/well) (Invitrogen, Cat DAL1100) was added for 6 h, and the plates were read with a fluorescence microplate reader at 546/580 nm (excitation/emission). For PBMC proliferation, cells were plated and activated as above but incubated for only 16 h prior to addition of Alamar Blue. Plates were read after 6 h.
For the molecule `CCCCCc1ccc(N)cc1`, the result was inactive.
Still for that read-out and setting: for `Cc1occc1C(=O)Nc1ccc(C(=O)N2CCC(F)(F)/C(=C\C(=O)N3CCC(N4CCCCC4)CC3)c3ccccc32)cc1` the value was “inactive”.
For the molecule `O=C(O)c1ccccc1C(=O)OCc1ccccc1`, the result was inactive.
The same measure, in the same setting: for `Cc1oc2c(NC(=O)c3c(Cl)cccc3Cl)cccc2c1C(C)(C)O` the value was “inactive”.
Still for that read-out and setting: the value for `Clc1cc(Cl)c2c(c1)N=C1CCCCCN1C2` was “inactive”.
Turning to `O=c1[nH]sc2ccccc12`, the half-maximal activity concentration (AC50) was 33 µM (active).
Regarding `O=C(O)Cc1cc(I)c(Oc2ccc(O)c(I)c2)c(I)c1`, the outcome was inactive.
With `CCCCCCCC[Si](OCC)(OCC)OCC`, the result was inactive.
Regarding `CN(C[C@@H](CC[N+]12CCC(C3CCCCC3)(CC1)CC2)c1ccc(Cl)c(Cl)c1)C(=O)c1cc(C(F)(F)F)cc(C(F)(F)F)c1`, the AC50 is 10.5 µM (active).
For the molecule `CCCCCCCCCCCCO`, the AC50 was 30.4 µM (active).
In the case of `CC1(C)NC(=O)N(c2ccc([N+](=O)[O-])c(C(F)(F)F)c2)C1=O`, the result was inactive.
On to `C[C@]12CC[C@@H]3c4ccc(O)cc4CC[C@H]3[C@@H]1CCC2=O`, for which the result was inactive.
On to `CCCOC(=O)c1cc(O)c(O)c(O)c1`, for which the AC50 was 3.97 µM (active).
For `CCO[Si](CCCNC(N)=O)(OCC)OCC`, the outcome was inactive.
Same read-out and setting: the value for `c1ccc2n[nH]nc2c1` was “inactive”.
On the same count and under the same terms, for `OC12N=C(c3ccccc3)SC1Cc1cc(Cl)ccc12` (stereo not given) the value was “inactive”; for `O=C1O[C@H]([C@@H](O)CO)C(O)=C1O`, “inactive”; for `CCCCCCCCOc1ccc(C(=O)c2ccccc2)c(O)c1`, “inactive”.
On the same count and under the same terms, the value for `CC(C)(O)c1ccc(CNC(=O)c2cccnc2Oc2ccc3nonc3c2)cc1` was “inactive”.
Take `c1ccc(C[n+]2cccc3ccccc32)cc1`: the outcome was inactive.
Same read-out and setting: for `CC[C@@H]1C[C@H](N(Cc2cc(C(F)(F)F)cc(C(F)(F)F)c2)C(C)=O)c2cc(C(F)(F)F)ccc2N1C(=O)OC(C)C` the value was “inactive”.
For `CCOC(=O)O[C@H](C)OC(=O)c1ccc2c(c1)cc(C(=O)NC1CCN(C(C)C)CC1)n2Cc1cc(-c2ccc(Cl)s2)on1`, the AC50 was 8.14 µM (active).
On to `Cc1cn([C@H]2C[C@H](N=[N+]=[N-])[C@@H](CO)O2)c(=O)[nH]c1=O`, for which the outcome was inactive.
Regarding `CCCCCCCCOC(=O)c1cc(O)c(O)c(O)c1`, the AC50 was 18.2 µM (active).
Turning to `Oc1ccccc1`, the outcome was inactive.
For `CN(C)C(=O)C1(N2CCCCC2)CCN(CC[C@@]2(c3ccc(Cl)c(Cl)c3)CN(C(=O)c3ccccc3)CCO2)CC1`, the AC50 was 32.1 µM (active).
Turning to `COc1cccc([C@H](O)C2CCN(CCc3ccc(F)cc3)CC2)c1OC`, the outcome was inactive.
Consider `NCc1cccc(C2CCN(C(=O)c3ccc(C#Cc4ccccc4F)o3)CC2)c1`, for which the AC50 was 11.1 µM (active).
On to `O=c1ccc2ccccc2o1`, for which the outcome was inactive.
Same read-out and setting: the value for `CC1=CC(=O)/C(=C(/C)O)C(=O)O1` was “inactive”.
With `Clc1ccccc1C(c1ccccc1)(c1ccccc1)n1ccnc1`, the AC50 is 9.72 µM (active).
Same read-out and setting: the value for `NC(=O)c1nc(-c2cccc(-c3cc(F)ccc3OCC(F)(F)C(F)(F)F)c2)n[nH]1` was 43.1 µM (active).
As for `CO[C@H]1/C=C/O[C@@]2(C)Oc3c(C)c(O)c4c(O)c(c(/C=N/N5CCN(C)CC5)c(O)c4c3C2=O)NC(=O)/C(C)=C\C=C\[C@H](C)[C@H](O)[C@@H](C)[C@@H](O)[C@@H](C)[C@H](OC(C)=O)[C@@H]1C`, the outcome was inactive.
On the same count and under the same terms, for `CC[C@H](NC(=O)c1cc(F)ccc1NS(=O)(=O)c1cccc2cccnc12)c1ccccc1` the value was “inactive”.
For the molecule `O=CCCCC=O`, the AC50 is 32 µM (active).
Regarding `OCCO`, the result was inactive.
As to `COc1cc(C(=O)NC2CCN(C)CC2)ccc1Nc1ncc2c(n1)N(C1CCCC1)CC(F)(F)C(=O)N2C`, the AC50 was 27.1 µM (active).
As to `CCCCOC(=O)CC(CC(=O)OCCCC)(OC(C)=O)C(=O)OCCCC`, the result was inactive.
As to `CN1C(=O)N(c2ccccc2Br)Cc2cnc(Nc3ccc4c(c3)OCC(CO)O4)nc21` (stereo not given), the AC50 is 12.4 µM (active).
For the molecule `Oc1ccc2ccccc2c1`, the result was inactive.
